Source: PubChem
Hits are enriched below; roughly 2.9% of the tested compounds scored in any of these assays.
RAM inhibit: inhibitors of the yeast RAM network, primary screen, dse1pr::URA3 reporter, 5-FOA selection; S. cerevisiae dse1pr::URA3 reporter, 5-FOA growth OD615, 2 d; analog-sensitive cbk1-as2 kinase mutant strain; inhibition, % at 50 µM; 1.8% of 190,000 active;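 active = inhibition above a set limit, 3 SD over mean compound inhibition, cut at about 8.4% in these data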;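 note: 0% = DMSO-only wells with no growth and 100% = 10 µM 1-NA-PP1 full growth; inhibition rescues growth on 5-FOA so higher OD means more RAM inhibition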
SKN-1 block: suppressors of acrylamide-induced Pgst-4::GFP reporter in worms, primary screen, SKN-1 inhibitor project, whole organism, uHTS, GFP/RFP fluorescence ratio, strain VP596; C. elegans VP596 Pgst-4::GFP/RFP ratio, 24 h; inhibition, % at 21.8 µM; 0.49% of 360,000 active; AID 624304, 2012;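 active = interference check ratio from 0.5 to 1.5 plus GFP to RFP signal ratio inhibition reaching or exceeding a fixed threshold, cut at about 30% in these data, passing the limit was not always enough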
PG9 Ab binder: binders of HIV-1 gp120 antibody PG9, primary screen, biochemical, TR-FRET; TR-FRET gp120-PG9 antibody binding; inhibition, % at 6.7 µM; HIV-1 gp120 / PG9 antibody interaction; 0.43% of 360,000 active; in the data active = inhibition above about 8.5%
PGE2 EP2 inh: human EP2 receptor antagonists, primary screen, TR-FRET cAMP, C6 glioma cells | Prostaglandin E2 receptor EP2 subtype (Homo sapiens), P43116 | C6 glioma cells expressing human EP2; cells stimulated with saturating PGE2 | inhibition, % at 25 µM | 0.52% of 260,000 active;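 active = percent inhibition above 40 after rounding to a whole number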;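 note: rat C6 glioma host cells with rolipram phosphodiesterase inhibitor present; the protocol text gives 20 µM as final concentration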
Target sequence (P43116 whole entry, looked up): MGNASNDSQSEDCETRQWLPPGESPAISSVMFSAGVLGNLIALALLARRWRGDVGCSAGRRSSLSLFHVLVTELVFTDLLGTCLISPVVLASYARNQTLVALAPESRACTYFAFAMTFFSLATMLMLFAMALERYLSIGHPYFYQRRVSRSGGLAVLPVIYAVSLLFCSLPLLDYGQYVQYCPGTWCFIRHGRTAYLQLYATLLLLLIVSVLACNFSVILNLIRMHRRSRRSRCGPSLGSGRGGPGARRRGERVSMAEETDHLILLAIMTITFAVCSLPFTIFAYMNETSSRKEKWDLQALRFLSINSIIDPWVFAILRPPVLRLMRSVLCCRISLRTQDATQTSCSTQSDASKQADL
EP2 modulator: EP2 receptor modulators, cAMP readout, primary screen, cell-based, HTRF cAMP, PGE2 stimulation | EP2-expressing cells, cAMP HTRF FRET, PGE2 co-stimulation | induction, % at 25 µM | 0.83% of 260,000 active;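 active = compounds whose cAMP rise, as percent of the full-agonist control response, exceeds 60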;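 note: rat C6 glioma line stably carrying human EP2 under a CMV promoter; the protocol text gives 20 µM as final concentration; 100% = response of wells given 1 µM PGE2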
NR1D1 modulator: modulators of Rev-erb alpha DNA binding, primary screen, biochemical, FITC-DNA, fluorescence polarization, uHTS. Nuclear receptor subfamily 1 group D member 1 (Homo sapiens), P20393. Rev-erbα–FITC-DNA binding, 90 min. activity, % at 10 µM. 0.79% of 370,000 active. AID 1259318, 2017;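 active = activity above about 14%, limit read from the data; passing the limit was not always enough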;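 note: 0% = DMSO wells with 35 nM protein and 100% = DMSO wells with 750 nM protein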
PG9 binder conf: binders of anti-gp120 antibody PG9, confirmation, biochemical, TR-FRET; shares compounds with PG9 Ab binder; TR-FRET PG9 antibody binding; inhibition, % at 6.7 µM; 90% of 1,500 active; AID 651571, 2012; in the data active = inhibition above about 9%
PGV04 Ab binding: binders of control antibody PGV04, counter-screen for PG9 antibody binder project, biochemical, TR-FRET, distinct HIV envelope site; shares compounds with PG9 Ab binder; TR-FRET PGV04 antibody-gp120 binding; inhibition, % at 6.7 µM; 95% of 1,500 active; in the data active = inhibition above about 9.5%
PG9 bind DR: small-molecule binders of antibody PG9, dose response, biochemical, TR-FRET, HIV-1 gp120 antibody. shares compounds with PG9 Ab binder. TR-FRET PG9 antibody-gp120 binding inhibition. IC50, µM. 95 tested, under 10 active. AID 651848, 2012; in the data active = IC50 below about 10 µM
PGV04 DR counter: binders of control antibody PGV04, dose response, counter-screen for PG9 antibody binder project, biochemical, TR-FRET, distinct HIV envelope site. 20% of 95 active. AID 651937, 2012. TR-FRET binding to control antibody PGV04. IC50, µM. shares compounds with PG9 Ab binder
PG126 binding DR: binders of control antibody PG126, dose response, counter-screen for PG9 antibody binder project, biochemical, TR-FRET, distinct HIV envelope site. TR-FRET binding to antibody PG126, counterscreen. IC50, µM. 20% of 95 active. shares compounds with PG9 Ab binder
* = called active by the depositor; x = no result given. Cut-off read from the data, not from the text of the source, unless noted: active = IC50 below about 9 µM; inactive = the rest.

SMILES	RAM inhibit	SKN-1 block	PG9 Ab binder	PGE2 EP2 inh	EP2 modulator	NR1D1 modulator	PG9 binder conf	PGV04 Ab binding	others
N#Cc1cc2c(nc1SCC(=O)Nc1sc3c(c1C#N)CCC3)CCCC2	3.2	-8.9	-1.4	23.2	14.2	3.3	x	x
Nc1nc(-c2ccc(Cl)cc2)nnc1-c1ccc(Br)cc1	7.7	-8.9	12.7*	27.4	21.0	11.3	16.0*	58.4*
O=C(/C=C/c1ccc2c(c1)OCO2)NCCSCc1ccc(Cl)cc1	0.2	2.7	1.1	3.2	-24.5	1.2	x	x
CC(C)Cn1c(SC(C)C(=O)Nc2ccc3c(c2)OCCO3)nc2ccccc2c1=O (stereo not drawn)	3.1	3.8	-0.1	6.9	22.2	-3.0	x	x
Cc1ccccc1NC(=O)c1sc2nc3c(c(-c4ccco4)c2c1N)CCCC3	4.8	21.7	70.5*	12.4	19.9	4.2	62.3*	71.3*
CCOC(=O)c1ccc(Nc2nc(=O)c3cccnc3s2)cc1	0.9	3.2	-2.2	8.9	-4.2	3.6	x	x
Cc1cccc2cc(COC(=O)c3ccccc3)c(=O)[nH]c12	1.5	3.0	22.9*	-0.9	-21.5	17.8	22.5*	38.2*
O=C(Nc1ncc(Cc2ccc(SC(F)F)cc2)s1)c1ccc(OC(F)F)cc1	6.5	-2.0	21.7*	14.5	-52.9	14.1	12.0*	18.1*
CCCCC(=O)Nc1nn(CC)c2nc3c(C)cccc3cc12	x	3.9	9.7*	x	x	9.6	11.0*	15.0*
O=C(CN1CCC(n2nnc3cc(C(F)(F)F)ccc32)CC1)NCCc1ccccc1	x	x	x	18.9	-21.5	x	x	x
COc1ccc(-c2cc(C(F)(F)F)nc(SCC(=O)NCC3CCCO3)n2)cc1 (stereo not drawn)	x	x	x	4.6	-53.9	x	x	x
COC(=O)c1ccc(NC(=O)CN2CCC(c3nc4ccc(Cl)cc4[nH]3)CC2)cc1	x	x	x	14.5	-44.0	x	x	x
CCOc1ccc(NC(=O)C2CCN(C(=O)c3ccc(Cl)cc3Cl)CC2)cc1	x	x	x	8.5	-58.0	x	x	x
COC(=O)c1cc2n3ccccc3c(C)c(-c3ccccc3)c-2c1C(=O)OC	-0.3	6.3	20.6*	20.9	9.7	3.5	29.2*	39.3*
CC(O)CSc1nc2c(c(=O)n(C)c(=O)n2C)n1Cc1cccc2ccccc12 (stereo not drawn)	x	x	x	13.0	-31.7	x	x	x
Cc1sc2ncnc(N3CCC(C(=O)Nc4ccc(Cl)c(Cl)c4)CC3)c2c1C	x	12.6	2.4	x	x	-5.3	x	x
CCOC(=O)c1ccccc1NC(=O)/C=C/c1cc(OC)c(OC)c(OC)c1	8.0	-12.0	22.1*	9.7	49.0	1.4	19.1*	23.8*
